Rows were chosen to be rich in hits. Some 10% of all compounds tested hit in one or more screens of this group.
BAZ2B inh: qHTS Assay for Inhibitors of BAZ2B | Potency, µM (titrated, usually from 114 µM), for the others: top-dose activity change, negative = inhibition, most hits filed as inhibitors | AID 504333, 2011 | AlphaScreen BAZ2B-H3K14Ac peptide displacement | 360,000 compounds, 4.4% hits; further: potency means the concentration at half of the fitted maximal effect; on the % scale 0 is the no-effect control and ±100 the full control effect; nearly all actives have a fitted effect of over 60% in size
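AlphaScreen displacement: compounds (up to 110uM) incubated 30 min at room temperature with a preformed 50 nM BAZ2B/50 nM biotinylated H3K14Ac peptide complex in PBS pH 7.4 with Tween-20. Donor and acceptor beads at 10 ug/mL final added, 20 min light-protected before reading.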
JMJD2A Tudor inh: qHTS Assay for Inhibitors of JMJD2A-Tudor Domain | Potency, µM (top dose mostly 114 µM), inactives show at the highest dose activity change, negative = inhibition, hits mostly inhibitors | 390,000 compounds, 4.4% hits | AlphaScreen JMJD2A-Tudor / H3K4me3 peptide binding | Lysine-specific demethylase 4A (Homo sapiens), O75164; further: potency means the concentration at half of the fitted maximal effect; on the % scale 0 is the no-effect control and ±100 the full control effect; nearly all actives have a fitted effect of over 50% in size
Target sequence (O75164 whole entry, looked up, the tested form may be a part): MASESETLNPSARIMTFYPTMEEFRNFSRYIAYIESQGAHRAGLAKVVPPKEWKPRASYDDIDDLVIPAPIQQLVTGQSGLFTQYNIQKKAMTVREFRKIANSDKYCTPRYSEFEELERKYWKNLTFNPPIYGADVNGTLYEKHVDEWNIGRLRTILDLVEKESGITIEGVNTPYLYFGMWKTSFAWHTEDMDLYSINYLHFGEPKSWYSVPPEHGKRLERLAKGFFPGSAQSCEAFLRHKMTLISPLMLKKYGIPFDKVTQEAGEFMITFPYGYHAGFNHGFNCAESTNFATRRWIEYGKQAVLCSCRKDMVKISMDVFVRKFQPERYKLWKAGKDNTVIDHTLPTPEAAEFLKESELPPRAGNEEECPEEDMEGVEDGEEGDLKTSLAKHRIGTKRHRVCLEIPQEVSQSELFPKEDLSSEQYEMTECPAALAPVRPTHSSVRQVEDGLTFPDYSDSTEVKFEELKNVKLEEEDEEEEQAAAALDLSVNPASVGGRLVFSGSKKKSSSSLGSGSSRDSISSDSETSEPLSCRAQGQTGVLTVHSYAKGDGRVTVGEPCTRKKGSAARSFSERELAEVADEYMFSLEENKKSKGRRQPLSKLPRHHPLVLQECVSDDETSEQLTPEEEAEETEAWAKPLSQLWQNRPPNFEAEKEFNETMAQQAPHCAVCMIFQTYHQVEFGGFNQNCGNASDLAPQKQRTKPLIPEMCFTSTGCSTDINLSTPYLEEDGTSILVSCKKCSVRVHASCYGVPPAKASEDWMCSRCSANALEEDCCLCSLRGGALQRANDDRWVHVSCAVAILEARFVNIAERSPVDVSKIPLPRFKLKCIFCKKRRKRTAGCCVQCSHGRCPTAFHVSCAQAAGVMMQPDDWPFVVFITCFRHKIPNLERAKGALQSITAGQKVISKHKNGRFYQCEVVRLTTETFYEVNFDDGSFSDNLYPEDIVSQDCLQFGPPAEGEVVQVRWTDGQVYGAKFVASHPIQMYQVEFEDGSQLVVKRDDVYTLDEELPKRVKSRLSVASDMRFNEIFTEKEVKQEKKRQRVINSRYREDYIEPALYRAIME
Six1-Eya2 blk: qHTS Assay for Inhibitors of the Six1/Eya2 Interaction; AlphaScreen GST-Six1/His-Eya2 binding, biochemical; stronger effect = lower value; 360,000 compounds, 0.56% hits; Homeobox protein SIX1 (Homo sapiens) + Protein phosphatase EYA2 (Homo sapiens), …; activity change, % (no concentration beside the values); in the data active means activity change below about -65%; inconclusive means mostly about -30% to -63%; further: on the % scale 0 is the no-effect control and ±100 the full control effect
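Compounds are tested against tagged Six1 and Eya2 proteins bridged by glutathione donor and nickel acceptor beads; after a one-hour incubation at 37 °C without light, AlphaScreen emission is recorded.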
CtBP-E1A blk: qHTS Assay for Inhibitors of the CtBP/E1A Interaction. CtBP / adenovirus E1A interaction (AlphaScreen). AlphaScreen GST-E1A/His-CtBP binding, 1536-well; stronger effect = lower value. activity change, % (test concentration not listed). 340,000 compounds, 0.49% hits. AID 651724, 2012; in the data active means activity change below about -65%; inconclusive means mostly about -30% to -63%; further: on the % scale 0 is the no-effect control and ±100 the full control effect
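AlphaScreen with 125 nM GST-E1A and 125 nM His-CtBP (5X stocks) in Tris pH 8.0, 300 mM NaCl, BSA, Tween 20, TCEP. Compounds preincubated 2 h at 37 deg C, then glutathione donor/nickel acceptor beads added for 1 h at 37 deg C in dark.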
HP1b binding inh: HTS for Inhibitors of HP1-beta Chromodomain Interactions with Methylated Histone Tails. Potency, µM (doses to about 114 µM), for inactives: at the top dose activity change, negative = inhibition, usual class: inhibitors. AlphaScreen HP1-beta / biotin-H3K9me3 peptide binding. Chromobox protein homolog 1 (Homo sapiens), P83916. AID 540317, 2011. 390,000 compounds, 0.56% hits; further: potency means the concentration at half of the fitted maximal effect; nearly all actives have a fitted effect of over 70% in size
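HP1-beta protein (50 nM final) preincubated 30 min at room temperature with biotinylated H3(1-18)K9me3 peptide (50 nM) in PBS pH 7.4, 0.01% Tween-20, then compound added for 30 min. AlphaScreen streptavidin donor/nickel chelate acceptor beads (10 ug/mL final), 30 min dark, luminescence read.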
G9a inh: qHTS Assay for Inhibitors of Histone Lysine Methyltransferase G9a; Histone-lysine N-methyltransferase EHMT2 (Homo sapiens), Q96KQ7; G9a H3K9 monomethylation, AlphaScreen, 2 h; Potency, µM (doses to about 102 µM), without a hit: top-dose activity, negative = inhibition, actives largely listed as inhibitors; 350,000 compounds, 8.8% hits; further: potency means the concentration at half of the fitted maximal effect; on the % scale 0 is the no-effect control and ±100 the full control effect; nearly all actives have a fitted effect of over 75% in size
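Compounds were preincubated with 20 nM G9a for 15 min, after which biotinylated H3K9 peptide (500 nM) and SAM (20 uM) started a 2 h room-temperature reaction. Monomethylated product was quantified by antibody-based AlphaScreen chemiluminescence.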
* hit, by the source's call; ? = inconclusive; . = no result given; ! = repeats disagree; [ ] = another dose, or the depositor's remark. Unless noted, the call rests on the fitted dose curve; in most records, active means well fitted inhibition curve with a large enough effect; inconclusive means small, poorly fitted or top-dose-only effect; inactive means no such curve, though single readings can be large or run the other way.

SMILES	BAZ2B inh	JMJD2A Tudor inh	Six1-Eya2 blk	CtBP-E1A blk	HP1b binding inh	G9a inh
CCN(CC)C(=O)c1ccc(NC(=O)CCn2nc(-c3ccc(Cl)cc3)c3ccccc3c2=O)cc1	-37.7%	-29.2%	.	.	-11.7%	-44.2%[59 µM]
Cc1cc(Cl)ccc1C(=O)C1CCCN(Cc2ccon2)C1 (configuration not stated)	-5.1%	-9.2%	-2.5	5.8	33.8%	16.0%
COc1cc(CCN)ccc1O	9.3%	-6.9%	3.3	0.0	61.5%	-24.2%[59 µM]
O=C1CC2(CCCC2)CC(=O)N1CCCCN1CCN(c2ncccn2)CC1	-1.9%	-2.9%	2.4	-1.0	39.6%	12.6µM*!
CN1C[C@H](CO)C[C@@H]2c3cccc4[nH]cc(c34)C[C@H]21	0.4%	-13.4%	-5.4	.	20.0%	3.1%
COc1ccc(CCNCc2ccc(F)cc2)cc1OC	13.2%	-8.4%	0.3	-1.3	29.5%	76.9%[59 µM]
CC(N)Cc1cn(Cc2ccccc2)c2ccccc12 (configuration not stated)	-29.9%	79.4µM*	-3.9	-20.9	-21.6%	?
CCOC(=O)c1ccc(NC(=O)CSc2cc(=O)n(CC)c3ccccc23)cc1	6.1%	-2.6%	.	.	-5.8%	?
COC(=O)[C@@H](Cc1ccccc1)N(Cc1ccccc1)S(=O)(=O)N(Cc1ccccc1)[C@H](Cc1ccccc1)C(=O)OC	.	-5.8%	-4.5	0.0	39.7%	.
CO[C@H]1C=C2CCN(C)[C@@H]2[C@@H]2c3cc4c(cc3C(=O)O[C@H]21)OCO4	.	.	.	.	.	1.9%[21.5 µM]
Cn1c(O)c(C(=O)c2ccccc2)c(=O)n(C)c1=O	6.2%	-18.0%	6.2	3.1	45.0%	-6.7%[12.7 µM]
C=CCN=C=S	.	.	.	.	.	-0.9%[59 µM]
O=C(Oc1ccccc1)N1CCC[C@@]2(CCN(C(c3ccccc3)c3ccccc3)C2)C1	.	.	.	.	.	7.7%[12.7 µM]
C=CCn1c(O)c(/C=N/NC(=O)c2ccncc2)c(=O)[nH]c1=O	79.4µM*	-22.6%	?	-19.5	42.4%	1.1%
S=C1Nc2ccccc2Sc2ccccc21	?	-15.6%	-13.9	7.8	?	10µM*
CCCN(C(=O)c1cc2c(=O)oc3ccccc3c2s1)c1cccc(Cl)c1	3.2%	?	.	.	11.3%	-2.5%[59 µM]
Cc1cccc(N=C2c3cc([N+](=O)[O-])ccc3-c3c2cc([N+](=O)[O-])cc3[N+](=O)[O-])c1	.	3.55µM*	?	?	2.82µM*	.
CCN1CCN(c2ccc([N+](=O)[O-])cc2C=C2C(=O)NC(=O)NC2=O)CC1	0.9%	-10.6%	-7.3	-18.3	?	?
C=CCN1C(=O)/C(=C\c2ccc(N3CCOCC3)o2)C(=O)NC1=S	0.9%	-9.3%	-0.8	-13.4	0.9%	8.91µM*
CN(C(=O)Cc1ccc(Cl)c(Cl)c1)C(CN1CCCC1)c1cccc(N=C=S)c1 (configuration not stated)	.	.	.	.	.	17.8µM*
Cc1ccc(S(=O)(=O)NN)c(C)c1N1CCCC1=O	1.6%	-8.1%[11.4 µM]	6.9	-19.3	61.8%	.
O=c1[nH]c(O)c(C=Nc2ccccc2[N+](=O)[O-])c(=O)[nH]1	-3.3%	.	.	.	.	70.8µM*
CCOP(=O)(OCC)/C(C#N)=C/c1cc(OC)ccc1OC	-6.1%	-7.7%	8.0	.	40.9%	-7.6%[2.33 µM]
CCCCCCCCCCCCCC(=O)OC1C(C)[C@@]2(O)C(C=C(CO)C[C@]3(O)C(=O)C(C)=C[C@H]23)[C@@H]2C(C)(C)[C@]12OC(C)=O (some centres not stated)	.	.	.	.	.	-30.6%[2.33 µM]
COc1ccc(C(=O)NC(=S)N2C[C@H]3C[C@H](C2)c2cccc(=O)n2C3)cc1OC	-9.0%	-35.4%	17.7	32.0	38.2%	44.7µM*
SMILES	BAZ2B inh	JMJD2A Tudor inh	Six1-Eya2 blk	CtBP-E1A blk	HP1b binding inh	G9a inh
COc1cc(N2CCOCC2)ccc1/C=C1\C(=O)NC(=O)N(Cc2cccs2)C1=O	0.8%	-18.6%	7.6	1.4	19.9%	31.6µM*
CC(=O)c1ccc(NC2CC(O)C(O)CO2)cc1 (configuration not stated)	0.8%	-23.7%[57.1 µM]	7.2	2.6	?	?
CNc1ccc2oc(C[C@@H]3OC4(CC[C@@H]3C)O[C@H]([C@@H](C)C(=O)c3ccc[nH]3)[C@H](C)C[C@H]4C)nc2c1C(=O)O (some centres not stated)	.	.	.	.	.	15.8µM*
C[C@]12CC[C@@H]3c4cc(O)c(O)cc4CC[C@H]3[C@@H]1CC[C@@H]2O	?	12.6µM*	-14.7	0.3	?	8.91µM*
O=C1NC(=O)C(=Cc2cn(CCOc3ccc4c(c3)OCO4)c3ccccc23)C(=O)N1	-7.9%	-24.4%	-4.6	9.2	38.3%	?
CC(=NCCN1CCCCC1)c1c(O)n(Cc2ccccc2)c(=O)[nH]c1=O	5.5%	-4.5%	-0.9	3.7	39.1%	39.8µM*
OC[C@@H](O)[C@H]1O[C@@H]2OC(C(Cl)(Cl)Cl)O[C@H]2[C@H]1O (some centres not stated)	.	.	.	.	.	3.3%[12.7 µM]
COc1cc(C(c2c(C)[nH]n(-c3ccccc3)c2=O)c2c(C)[nH]n(-c3ccccc3)c2=O)cc(OC)c1OC	44.7µM*	?	-23.3	0.6	-8.2%	15.3%[0.501 µM]
O=C(NC(=S)N1C[C@H]2C[C@H](C1)c1cccc(=O)n1C2)c1ccc(Cl)cc1Cl	-2.6%	-24.5%	6.7	6.2	-3.8%	39.8µM*
Clc1cccc(CN2CCCCC2c2cccnc2)c1 (configuration not stated)	?	-13.5%	4.4	33.5	49.5%	56.2µM*
FC(F)OC(F)(F)C(F)Cl (configuration not stated)	.	.	.	.	.	8.8%[12.7 µM]
Cc1c(C(=O)N2CCC3(CC2)OCCO3)oc2ccc(S(=O)(=O)N3CCOCC3)cc12	-4.6%	-13.2%	3.0	-2.6	26.6%	2.4%[59 µM]
NC(=O)C1CCN(/C=C2\C(=O)NC(=O)N(Cc3ccco3)C2=O)CC1	?	79.4µM*	-15.2	-1.0	?	?
[Cl][Pt+2][Cl].[NH-]C1CCCCC1[NH-] (configuration not stated)	-10.4%	79.4µM*	?	-73.3*	-38.3%	10µM*
C[C@H]1CC[C@@H]2[C@@H](C)[C@H]3C(CC4C5CC=C6CC(O[C@@H]7O[C@H](CO)C(O[C@@H]8O[C@@H](C)[C@H](O)[C@@H](O)[C@H]8O)[C@H](O)[C@H]7O[C@@H]7O[C@@H](C)[C@H](O)[C@@H](O)[C@H]7O)CC[C@]6(C)C5CC[C@@]43C)N2C1 (some centres not stated)	.	-4.1%	.	.	39.7%	.
CC1CCCCC1n1c(-c2cccnc2)n[nH]c1=S (configuration not stated)	-5.6%	7.08µM*	0.6	-10.4	53.8%	14.1µM*
O=c1[nH]c(=O)n([C@H]2C[C@H](O)[C@@H](CO)O2)cc1/C=C/Br	.	.	.	.	.	17.4%[12.7 µM]
CN1C(=O)C(C2c3ccccc3C(=O)N2Cc2ccccc2)C(=O)N(C)C1=O (configuration not stated)	79.4µM*	-28.5%	10.1	10.9	17.4%	?
COc1ccccc1N1CCN(Cc2ccccc2)CC1	35.5µM*	20µM*	0.2	.	?	7.5%[0.501 µM]
NC(N)=NC(=O)c1nc(Cl)c(N)nc1N	5.7%	-2.9%	?	?	45.9%	33.6µM*!

From PubChem BioAssay
